From PubChem
Shown are actives, neighbours in structure and some others; about 6.8% of the full set was active somewhere.
Cy5 interf NS3h: counter-screen for HCV NS3 helicase inhibitors: fluorescence interference. Cy5-dT15 DNA with NS3h; actives lie on both sides; signal over control mean, under 1 quenches. fluorescence interference ratio at 100 µM. 6% of 16,000 active. AID 720488;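 active = compound fluorescence over control fluorescence at most 0.8, a quencher, or at least a set upper limit, an enhancer; inactive = ratio between 0.8 and the set upper limit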
HCV NS3h FP: hepatitis C NS3 helicase inhibition, primary screen. NS3h Cy5-dT15 DNA binding, fluorescence polarization. inhibition, % at 100 µM. 1.6% of 16,000 active. AID 687043;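 active = inhibition above the average over every tested compound plus 3 SD, cut at about 40% in these data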
Numbers stand for hits.

`O=C1S/C(=C\c2cccs2)C(=O)N1c1ccccc1` gave Cy5 interf NS3h 0.64 and HCV NS3h FP inactive.
For CC(=O)NC(NC(=S)Nc1cccc(Cl)c1)C(Cl)(Cl)Cl (stereo unspecified) the results were Cy5 interf NS3h 1.2 and HCV NS3h FP inactive.
CCCN=C(CCC)C1=C(O)C(C(=O)OC)C(C)(C)CC1=O (stereo unspecified) was read as Cy5 interf NS3h inactive and HCV NS3h FP inactive.
O=S(=O)(N=C(c1ccc(F)cc1)N1CCOCC1)c1ccccc1 was read as Cy5 interf NS3h inactive and HCV NS3h FP inactive.
Screening COc1cccc(-n2c(O)c(C(c3ccccn3)c3c(O)n(-c4cccc(OC)c4)c(=O)[nH]c3=O)c(=O)[nH]c2=O)c1 returned Cy5 interf NS3h inactive and HCV NS3h FP inactive.
Cc1ccc2nc(-c3cc(NC(=O)COc4ccccc4)ccc3OC(=O)COc3ccccc3)oc2c1 was read as Cy5 interf NS3h inactive and HCV NS3h FP inactive.
`O=C(CCCC(=O)OCC(F)(F)C(F)F)Nc1ccc(NC(=O)CCCC(=O)OCC(F)(F)C(F)F)cc1` gave Cy5 interf NS3h 0.62 and HCV NS3h FP inactive.
COc1c(I)cc(I)cc1C1NC(=O)c2c(sc3c2CCCC3)N1 (stereo unspecified) was read as Cy5 interf NS3h inactive and HCV NS3h FP inactive.
COc1cc(C=C2C(=O)NC(=O)NC2=O)ccc1OCCC(C)C was read as Cy5 interf NS3h 0.8 and HCV NS3h FP inactive.
Screening COc1cc(/C=C2\C(=O)NN(c3ccccc3)C2=O)ccc1OCC(=O)O returned Cy5 interf NS3h inactive and HCV NS3h FP inactive.
For CCOc1ccc2nc(SCC(=O)c3ccc(C)cc3C)sc2c1 the results were Cy5 interf NS3h 0.76 and HCV NS3h FP inactive.
COc1ccc(C(=O)/C=C/Nc2ccccc2NS(=O)(=O)c2ccc([N+](=O)[O-])cc2)cc1OC was read as Cy5 interf NS3h inactive and HCV NS3h FP inactive.
For O=C(c1cn(-c2ccccc2)nc1-c1ccccc1)N1CCCCC1 the results were Cy5 interf NS3h inactive and HCV NS3h FP inactive.
Cc1ccc(C(=O)O)cc1N1C(=O)C2C3C=CC(C3)C2C1=O (stereo unspecified) was read as Cy5 interf NS3h inactive and HCV NS3h FP inactive.
COc1ccc(Cl)cc1C(=O)N(Cc1ccccc1)C(C)C was read as Cy5 interf NS3h inactive and HCV NS3h FP inactive.
`S=C(c1ccc(OCc2ccccc2)cc1)N1CCN(c2cccc(Cl)c2)CC1` gave Cy5 interf NS3h inactive and HCV NS3h FP inactive.
`COCCNC(=O)c1ccc(CN(c2ccccc2)S(C)(=O)=O)cc1` gave Cy5 interf NS3h 0.72 and HCV NS3h FP inactive.
COc1ccc(NC(=O)CSc2ncccn2)cc1 was read as Cy5 interf NS3h inactive and HCV NS3h FP inactive.
For O=C1/C(=C\c2ccc(-c3ccccc3Cl)o2)SC(=S)N1Cc1ccccc1 the results were Cy5 interf NS3h inactive and HCV NS3h FP inactive.
For Cc1cc(/C=N\n2cnnc2)c(C)n1-c1ccc(Br)cc1 the results were Cy5 interf NS3h inactive and HCV NS3h FP inactive.
For CS(=O)(=O)N1CCN(Cc2ccccc2C(F)(F)F)CC1 the results were Cy5 interf NS3h 0.55 and HCV NS3h FP inactive.
For O=C(O)c1cccc(Nc2nc(-c3ccc(Br)cc3)cs2)c1 the results were Cy5 interf NS3h inactive and HCV NS3h FP inactive.
Screening O=C(CCC(=O)OCC(F)(F)C(F)F)Nc1ccc(Cl)cc1Cl returned Cy5 interf NS3h 0.78 and HCV NS3h FP inactive.
Screening CCN(CC)c1ccc(NC(=O)c2ccc(I)cc2)cc1 returned Cy5 interf NS3h 1.3 and HCV NS3h FP inactive.
`CCOc1cc(/C=C2/SC(=O)NC2=O)ccc1OCc1ccc(Cl)cc1` gave Cy5 interf NS3h inactive and HCV NS3h FP inactive.
Screening CCOC(=O)c1sc(NC(=O)c2ccc(OCC)c(Cl)c2)nc1C returned Cy5 interf NS3h inactive and HCV NS3h FP 57.
O=C1NC(=O)C(=Cc2ccc(OCc3ccc(F)cc3)cc2)C(=O)N1 was read as Cy5 interf NS3h 0.7 and HCV NS3h FP inactive.
Screening Cc1cccc(NC(=O)CSc2nc3ccc(C)cc3[nH]2)c1 returned Cy5 interf NS3h 0.654 and HCV NS3h FP inactive.
`CC(=O)Nc1ccc(-n2c(C)cc(/C=C(/C#N)C(=O)Nc3ccc(Cl)cc3)c2C)cc1` gave Cy5 interf NS3h inactive and HCV NS3h FP inactive.
Nc1nnc(SCc2ccc([N+](=O)[O-])cc2)s1 was read as Cy5 interf NS3h 0.72 and HCV NS3h FP inactive.
For COc1ccc(OC)c(N(CC(=O)Nc2ccc(C)cc2C)S(C)(=O)=O)c1 the results were Cy5 interf NS3h inactive and HCV NS3h FP inactive.
Screening CN(C)c1ccc(/C=C/C(=O)c2c(-c3ccccc3)c3cc(Cl)ccc3[nH]c2=O)cc1 returned Cy5 interf NS3h inactive and HCV NS3h FP inactive.
Screening O=C(NCc1cccnc1)c1cnn2c1NC(c1ccc(F)cc1)CC2C(F)(F)F (stereo unspecified) returned Cy5 interf NS3h inactive and HCV NS3h FP inactive.
O=C1NC(=S)S/C1=C/c1ccc(-c2ccccc2)o1 was read as Cy5 interf NS3h inactive and HCV NS3h FP inactive.
Screening O=C1Nc2ccccc2C1(O)C/C(=N\O)c1ccc(Cl)cc1 (stereo unspecified) returned Cy5 interf NS3h inactive and HCV NS3h FP inactive.
For Oc1ccccc1C(O)(c1ccccc1)c1ccccc1 the results were Cy5 interf NS3h inactive and HCV NS3h FP inactive.
`Cn1c(-c2nc3ccccc3n2C)nc2ccccc21` gave Cy5 interf NS3h inactive and HCV NS3h FP inactive.
For COc1ccc(C(=O)Nc2ccc(Cl)cc2C)cc1OC the results were Cy5 interf NS3h 0.78 and HCV NS3h FP inactive.
Screening COC(=O)C1=C(C)N(c2ccc(C)cc2)/C(=C\c2ccc(OCC(N)=O)cc2)C1=O returned Cy5 interf NS3h inactive and HCV NS3h FP inactive.
COC(=O)c1c(C)oc2ccc(OCc3ccccc3Br)cc12 was read as Cy5 interf NS3h inactive and HCV NS3h FP inactive.
Screening COc1cc(NC(=O)c2ccc(-c3ccccc3[N+](=O)[O-])o2)ccc1NC(=O)c1ccco1 returned Cy5 interf NS3h inactive and HCV NS3h FP inactive.
COc1ccccc1C(=O)Nc1ccc(Br)cc1 was read as Cy5 interf NS3h inactive and HCV NS3h FP inactive.
Screening CCC1=NN(C(=O)c2ccncc2)C(O)(c2ccc(Br)cc2)C1 (stereo unspecified) returned Cy5 interf NS3h inactive and HCV NS3h FP inactive.
For O=C(CSc1nc2ccc([N+](=O)[O-])cc2[nH]1)c1ccc2ccccc2c1 the results were Cy5 interf NS3h inactive and HCV NS3h FP inactive.
Screening CC(=O)Nc1ccc(NC(=O)c2ccc(Cl)c(Cl)c2)cc1 returned Cy5 interf NS3h 1.2 and HCV NS3h FP inactive.
CC(C)(C)c1ccccc1OCC(O)CN1CCCCC1 (stereo unspecified) was read as Cy5 interf NS3h inactive and HCV NS3h FP inactive.
For O=C(O)CCN1C(=O)/C(=C/c2cccc(OCc3ccccc3)c2)SC1=S the results were Cy5 interf NS3h inactive and HCV NS3h FP inactive.
Screening COC(=O)c1ccccc1NC(=O)/C=C/c1ccccc1 returned Cy5 interf NS3h inactive and HCV NS3h FP inactive.
`COc1ccc(/C(C)=N/N2CCN(Cc3ccc(Cl)cc3)CC2)cc1OC` gave Cy5 interf NS3h 0.68 and HCV NS3h FP inactive.
